# Reference: PubChem BioAssay (NCATS)
# Results filed as inconclusive are left out. Where a call stands in place of a potency, no number is given. A number with no mark means an inactive call. Calls of active or inactive are those of the source. Unless noted, the call rests on the fitted dose curve. Peptide text beside a SMILES is read from it.
# How the values were obtained:
# [1] = qHTS for Inhibitors of the Functional Ribonucleoprotein Complex (vRNP) of Lassa (LASV) Arenavirus: LASV Primary Screen - GLuc reporter signal (AID 1347082; calls by dose curve; tested in HEK293 reporter line; further: series mostly up to about 57 µM; nearly all actives have a fitted effect of over 60% in size)
# [2] = qHTS for Inhibitors of the Functional Ribonucleoprotein Complex (vRNP) of Lassa (LASV) Arenavirus: Viability assay - alamar blue signal for LASV Primary Screen (AID 1347083; calls by dose curve; tested in HEK293 reporter line; further: nearly all actives have a fitted effect of over 80% in size; further: potency means the concentration at half of the fitted maximal effect; on activity change, negative = reduced viability: series mostly up to about 57 µM)
# [3] = qHTS for Inhibitors of the Functional Ribonucleoprotein Complex (vRNP) of Lymphocytic Choriomeningitis Arenaviruses (LCMV): Viability assay - alamar blue signal for LCMV Primary Screen (AID 1347085; calls by dose curve; tested in HEK293 reporter line; further: series mostly up to about 57 µM; nearly all actives have a fitted effect of over 80% in size)
# [4] = biological target: Nucleoprotein (Lymphocytic choriomeningitis virus (strain Armstrong)) (UniProt P09992); assay: qHTS for Inhibitors of the Functional Ribonucleoprotein Complex (vRNP) of Lymphocytic Choriomeningitis Arenaviruses (LCMV): LCMV Primary Screen - GLuc reporter signal (AID 1347086); further: series mostly up to about 57 µM; nearly all actives have a fitted effect of over 70% in size
# Sequence of Nucleoprotein (Lymphocytic choriomeningitis virus (strain Armstrong)) (P09992 whole entry, looked up): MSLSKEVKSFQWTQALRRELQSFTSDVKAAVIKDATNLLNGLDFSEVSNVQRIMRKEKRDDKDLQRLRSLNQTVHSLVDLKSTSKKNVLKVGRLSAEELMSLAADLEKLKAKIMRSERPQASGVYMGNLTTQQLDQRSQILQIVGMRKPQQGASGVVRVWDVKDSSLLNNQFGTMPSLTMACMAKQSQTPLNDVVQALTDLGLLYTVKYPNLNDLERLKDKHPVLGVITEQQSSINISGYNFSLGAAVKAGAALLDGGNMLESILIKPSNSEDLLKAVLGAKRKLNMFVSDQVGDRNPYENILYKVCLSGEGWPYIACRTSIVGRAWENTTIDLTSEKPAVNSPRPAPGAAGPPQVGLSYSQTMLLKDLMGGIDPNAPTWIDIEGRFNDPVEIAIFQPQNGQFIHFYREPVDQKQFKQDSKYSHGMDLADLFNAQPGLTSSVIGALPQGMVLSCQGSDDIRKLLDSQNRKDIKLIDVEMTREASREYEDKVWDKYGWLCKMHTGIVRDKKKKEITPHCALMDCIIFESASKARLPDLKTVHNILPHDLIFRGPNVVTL
Compound,Potency [1],Potency [2],Potency [3],Potency [4],"activity change, negative = inhibition [1]","activity change, negative = reduced viability [2]","activity change, negative = lower viability [3]","activity change, negative = inhibition [4]"
Cc1c(C)c2c(c(C)c1O)CCC(C)(COc1ccc(CC3SC(=O)NC3=O)cc1)O2 (stereo not given),inactive,inactive,inactive,inactive,–,–,–,–
c1ccc2c(CC3=NCCN3)cccc2c1,inactive,inactive,inactive,inactive,–,–,–,–
CN(c1nccc(=O)[nH]1)C1CCN(c2nc3ccccc3n2Cc2ccc(F)cc2)CC1,inactive,30.6 µM (active),inactive,inactive,–,–,–,–
Cc1ccsc1/C=C/C1=NCCCN1C,inactive,inactive,inactive,inactive,–,–,–,–
Cn1c(=O)c2[nH]cnc2n(C)c1=O,inactive,inactive,inactive,inactive,–,–,–,–
CCOC(=O)C1=C(C)NC(C)=C(C(=O)OC)C1c1cccc([N+](=O)[O-])c1 (stereo not given),inactive,inactive,inactive,inactive,–,–,–,–
CC(CCc1ccccc1)NCC(O)c1ccc(O)c(C(N)=O)c1 (stereo not given),inactive,inactive,inactive,inactive,–,–,–,–
CC(=O)OCC(=O)[C@@]1(OC(C)=O)[C@@H](C)C[C@H]2[C@@H]3C[C@H](F)C4=CC(=O)C=C[C@]4(C)[C@@]3(F)[C@@H](O)C[C@@]21C,inactive,inactive,inactive,inactive,–,–,–,–
CC(=O)c1ccc(O)c(C(N)=O)c1,inactive,inactive,inactive,inactive,–,–,–,–
O=C(CCCl)NCc1ccccc1,inactive,inactive,inactive,inactive,–,–,–,–
C[C@H](NC(CCc1ccccc1)C(=O)O)C(=O)N1CCC[C@H]1C(=O)O (stereo not given in full),inactive,inactive,inactive,inactive,–,–,–,–
CC(=O)Nc1ccc(OC(=O)c2ccccc2OC(C)=O)cc1,inactive,inactive,inactive,inactive,–,–,–,–
CC(=O)c1ccc(OCC(=O)N2CCCCC2)cc1,inactive,inactive,inactive,inactive,–,–,–,–
O=C1CCCc2c(O)cccc21,inactive,inactive,inactive,inactive,–,–,–,–
CCn1cc(C(=O)O)c(=O)c2cnc(N3CCCC3)nc21,–,–,–,–,2.17% [at 11.5 µM],9.34% [at 11.5 µM],6.9% [at 11.5 µM],14.6% [at 11.5 µM]
CC(=O)N(c1onc(C)c1C)S(=O)(=O)c1ccc(N)cc1,inactive,inactive,inactive,inactive,–,–,–,–
COc1cc(/C=C/C(N)=O)cc(OC)c1OC,inactive,inactive,inactive,inactive,–,–,–,–
O=C(O)c1cccnc1,inactive,inactive,inactive,inactive,–,–,–,–
COc1cc(C)c(Cc2cnc(N)nc2N)cc1OC,inactive,inactive,inactive,inactive,–,–,–,–
Cc1c(C(=O)NCCO)[n+](=O)c2ccccc2n1[O-],inactive,inactive,inactive,inactive,–,–,–,–

Compound,Potency [1],Potency [2],Potency [3],Potency [4],"activity change, negative = inhibition [1]","activity change, negative = reduced viability [2]","activity change, negative = lower viability [3]","activity change, negative = inhibition [4]"
O=C(O)[C@@H]1[C@H]2C[C@H]3c4[nH]c5ccccc5c4CCN3C[C@@H]2CC[C@@H]1O,inactive,inactive,inactive,inactive,–,–,–,–
COc1cc(C(=O)N2CCCCCCC2)cc(OC)c1OC,inactive,inactive,inactive,inactive,–,–,–,–
CCCCCCCCCCCCCCCCN,inactive,inactive,inactive,inactive,–,–,–,–
O=c1[nH]c(=O)n([C@H]2C[C@H](O)[C@@H](CO)O2)cc1Br,inactive,inactive,inactive,inactive,–,–,–,–
COc1ccc(CCN(C)CCCN2CCc3cc(OC)c(OC)cc3CC2=O)cc1OC,inactive,inactive,inactive,inactive,–,–,–,–
O=C1CC[C@@H](C(=O)O)N1,inactive,inactive,inactive,inactive,–,–,–,–
NCC(=O)CCC(=O)O,inactive,inactive,inactive,inactive,–,–,–,–
Cc1ccc2ccc(Cl)cc2n1,inactive,inactive,inactive,inactive,–,–,–,–
CN1CCN(C(=O)C2CCCCC2)CC1,inactive,inactive,inactive,inactive,–,–,–,–
O=C(Oc1ccccc1)c1ccccc1O,inactive,inactive,inactive,inactive,–,–,–,–
Cc1c(Nc2ncccc2C(=O)O)cccc1C(F)(F)F,inactive,inactive,inactive,inactive,–,–,–,–
CC(=O)Nc1ccc(C(=O)O)cc1,inactive,inactive,inactive,inactive,–,–,–,–
CC(C)OC(=O)OCOP(=O)(CO[C@H](C)Cn1cnc2c(N)ncnc21)OCOC(=O)OC(C)C,inactive,inactive,inactive,inactive,–,–,–,–
COc1c2occc2c(OC)c2c(=O)cc(C)oc12,inactive,inactive,inactive,inactive,–,–,–,–
O=C(NCN1CCOCC1)c1cnccn1,inactive,inactive,inactive,inactive,–,–,–,–
C=CCN1C[C@H](C(=O)N(CCCN(C)C)C(=O)NCC)C[C@@H]2c3cccc4[nH]cc(c34)C[C@H]21,inactive,inactive,inactive,inactive,–,–,–,–
O=C(O)[C@@H](O)[C@H](O)[C@H](O)[C@@H](O)C(=O)O,inactive,inactive,inactive,inactive,–,–,–,–
NC(N)=NC(=O)Cc1c(Cl)cccc1Cl,inactive,inactive,inactive,inactive,–,–,–,–
Clc1cccc(Cl)c1NC1=NCCN1,inactive,inactive,inactive,inactive,–,–,–,–
CCCCNC(=O)NS(=O)(=O)c1ccc(N)cc1,inactive,inactive,inactive,inactive,–,–,–,–

Compound,Potency [1],Potency [2],Potency [3],Potency [4],"activity change, negative = inhibition [1]","activity change, negative = reduced viability [2]","activity change, negative = lower viability [3]","activity change, negative = inhibition [4]"
NC(N)=Nc1nc(CSCC/C(N)=N/S(N)(=O)=O)cs1,inactive,inactive,inactive,inactive,–,–,–,–
O=C1c2ccccc2CCc2ccccc21,inactive,inactive,inactive,inactive,–,–,–,–
Nc1ncnc2c1ncn2Cc1c(F)cccc1Cl,inactive,inactive,inactive,inactive,–,–,–,–
CC(C(=O)O)c1ccc2c(c1)[nH]c1ccc(Cl)cc12 (stereo not given),inactive,inactive,inactive,inactive,–,–,–,–
CN=C(N)NC(=O)Nc1c(C)cccc1C,inactive,inactive,inactive,inactive,–,–,–,–
C[C@]12CCC(=O)C=C1CC[C@H]1[C@@H]3CC[C@](O)(C(=O)CO)[C@@]3(C)C[C@H](O)[C@@]12F,inactive,inactive,inactive,inactive,–,–,–,–
CC(C)=CCC[C@@](C)(O)[C@H]1CC=C(C)CC1,inactive,inactive,inactive,inactive,–,–,–,–
O=C(O)Cc1cccc2ccccc12,inactive,inactive,inactive,inactive,–,–,–,–
CN1[C@@H]2CC(OC(=O)[C@H](CO)c3ccccc3)C[C@H]1[C@@H]1O[C@@H]12 (stereo not given in full),inactive,inactive,inactive,inactive,–,–,–,–
COC(=O)[C@@H]1[C@H]2C[C@H]3c4[nH]c5ccccc5c4CCN3C[C@@H]2CC[C@@H]1O,inactive,inactive,inactive,inactive,–,–,–,–
OC1(c2ccccc2)CCNCC1,inactive,inactive,inactive,inactive,–,–,–,–
Cc1cccn2c(=O)c(-c3nnn[nH]3)cnc12,inactive,inactive,inactive,inactive,–,–,–,–
CCN1CCCC1CN (stereo not given),inactive,inactive,inactive,inactive,–,–,–,–
C[C@]12C=CC(=O)C=C1[C@@H](F)C[C@@H]1[C@@H]2[C@@H](O)C[C@@]2(C)[C@H]1CC[C@]2(O)C(=O)CO,inactive,inactive,inactive,inactive,–,–,–,–
CC(CSC(=O)c1ccccc1)C(=O)N1C[C@@H](Sc2ccccc2)C[C@H]1C(=O)O (stereo not given in full),inactive,inactive,inactive,inactive,–,–,–,–
CCn1cc(C(=O)O)c(=O)c2cc(F)c(N3CCNC(C)C3)c(F)c21 (stereo not given),inactive,inactive,inactive,inactive,–,–,–,–
C=C[C@H]1CN2CC[C@H]1C[C@H]2[C@H](O)c1ccnc2ccc(OC)cc12,inactive,inactive,inactive,inactive,–,–,–,–
NC(=O)c1ncn([C@@H]2O[C@H](CO)[C@@H](O)[C@H]2O)c1O,inactive,inactive,inactive,inactive,–,–,–,–
CCNC(=O)[C@@H]1CCCN1C(=O)[C@H](CCCN=C(N)N)NC(=O)[C@H](CC(C)C)NC(=O)CNC(=O)[C@H](Cc1ccc(O)cc1)NC(=O)[C@H](CO)NC(=O)[C@H](Cc1c[nH]c2ccccc12)NC(=O)[C@H](Cc1cnc[nH]1)NC(=O)[C@@H]1CCC(=O)N1 (HELM PEPTIDE1{[Glp].H.W.S.Y.G.L.R.P.[CCN[*:1]]}$$$$V2.0),inactive,inactive,inactive,inactive,–,–,–,–
N#CCC(=O)NN,inactive,inactive,inactive,inactive,–,–,–,–
